# GPT2 inh: Primary qHTS assay for inhibitors of Glutamate pyruvate transaminase 2 (GPT2) | Alanine aminotransferase 2 (Homo sapiens), Q8TD30 | Recombinant GPT2, coupled pyruvate oxidase/HRP Amplex Red fluorescence | Potency, µM (titrated, usually from 57.7 µM), without a hit: at the top dose activity change, negative = inhibition, most hits filed as inhibitors | actives 0.25% (n = 100,000) | AID 1671188, 2021; further: on the % scale 0 is the no-effect control and ±100 the full control effect; nearly all actives have a fitted effect of over 60% in size
#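 Recombinant GPT2 (10ng/uL) with 250uM a-KG and 2mM L-alanine, 30 min at room temperature, in HEPES pH 7.5 buffer. Pyruvate detected by pyruvate oxidase/HRP/Amplex Red fluorescence after 30 min in the dark; AOA (50uM) as positive control.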
# Luciferase inh: Firefly luciferase inhibition profiling of diverse chemical library using quantitative high-throughput screening. Luciferin 4-monooxygenase (Photinus pyralis), P08659. purified P. pyralis luciferase, luminescence, biochemical. Potency, µM (series often up to 115 µM), hits mostly inhibitors. actives 2.5% (n = 76,000); further: on the % scale 0 is the no-effect control and ±100 the full control effect; nearly all actives have a fitted effect of over 65% in size
#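 Luminescence read by CCD imaging after purified firefly luciferase (10nM final) was added to substrate buffer holding 10uM D-luciferin and 10uM ATP, pH 7.5, pre-dosed with compound.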
# HEK cytotox: Cytotoxic Profiling in HEK 293 Cell Line of Diverse Libraries Using Quantitative High-Throughput Screening; actives 6.6% (n = 94,000); AID 1345083, 2018; Potency, µM (doses to about 115 µM), for inactives: top-dose activity change, negative = cytotoxicity, most hits filed as inhibitors; HEK 293 viability, ATP luminescence (CellTiter-Glo), 48-72 h; further: on the % scale 0 is the no-effect control and ±100 the full control effect; nearly all actives have a fitted effect of over 60% in size
#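 ATP-coupled CellTiter-Glo luminescence served as viability read-out, recorded 10 min after reagent addition at room temperature. HEK 293 cells, 250 cells/well, had been incubated with pintool-transferred compound for 48 or 72 hr at 37 degree Celsius.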
# 3T3 cytotox: Cytotoxic Profiling in NIH 3T3 Cell Line of Diverse Libraries Using Quantitative High-Throughput Screening. NIH 3T3 viability, CellTiter-Glo ATP luminescence, 48-72 h. Potency, µM (series often up to 96.7 µM), without a hit: at the top dose activity change, negative = cytotoxicity, most hits filed as inhibitors. actives 4.3% (n = 94,000); further: on the % scale 0 is the no-effect control and ±100 the full control effect; nearly all actives have a fitted effect of over 55% in size
#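 NIH 3T3 cells at 400 cells/well received 23 nL of compound by pintool and were incubated 48 or 72 h at 37 °C. Viability was read as ATP-coupled CellTiter-Glo luminescence.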
# NPR1 antag: Natriuretic polypeptide receptor (hNpr1) antagonism - Primary qHTS | Atrial natriuretic peptide receptor 1 (Homo sapiens), P16066 | actives 1.6% (n = 76,000) | HEK293 hNpr1 GloSensor cGMP, ANP-stimulated luminescence | Potency, µM (highest dose often 46.3 µM), without a hit: at the top dose activity change, negative = inhibition, actives largely listed as inhibitors; calls by dose curve; further: on the % scale 0 is the no-effect control and ±100 the full control effect; nearly all actives have a fitted effect of over 60% in size
#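 HEK293 cells stably expressing human Npr1 and cGMP GloSensor pGS-40F, loaded 2 h with 2% GloSensor reagent, given compound 30 min at room temperature. Luminescence read before and 20 min after 0.1 nM hNppA.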
# NPR1 antag cnf: Natriuretic polypeptide receptor (hNpr1) antagonism - Confirmation | shares compounds with NPR1 antag | HEK293 hNpr1 cGMP GloSensor luminescence, ANP-stimulated | Potency, µM (titrated, usually from 57.6 µM), inactives show at the highest dose activity change, negative = inhibition, actives largely listed as inhibitors | actives 76% (n = 1,400) | AID 1347044, 2019; calls by dose curve; further: nearly all actives have a fitted effect of over 70% in size
# NPR2 antag: Natriuretic polypeptide receptor (hNpr2) antagonism - Subtype selectivity assay; shares compounds with NPR1 antag; HEK293 hNpr2 GloSensor cGMP luminescence, CNP-stimulated; Potency, µM (doses to about 57.6 µM), for inactives: at the highest dose activity change, negative = inhibition, most hits filed as inhibitors; actives 67% (n = 1,400); calls by dose curve; further: nearly all actives have a fitted effect of over 70% in size
# Target sequence (P20594 whole entry, looked up): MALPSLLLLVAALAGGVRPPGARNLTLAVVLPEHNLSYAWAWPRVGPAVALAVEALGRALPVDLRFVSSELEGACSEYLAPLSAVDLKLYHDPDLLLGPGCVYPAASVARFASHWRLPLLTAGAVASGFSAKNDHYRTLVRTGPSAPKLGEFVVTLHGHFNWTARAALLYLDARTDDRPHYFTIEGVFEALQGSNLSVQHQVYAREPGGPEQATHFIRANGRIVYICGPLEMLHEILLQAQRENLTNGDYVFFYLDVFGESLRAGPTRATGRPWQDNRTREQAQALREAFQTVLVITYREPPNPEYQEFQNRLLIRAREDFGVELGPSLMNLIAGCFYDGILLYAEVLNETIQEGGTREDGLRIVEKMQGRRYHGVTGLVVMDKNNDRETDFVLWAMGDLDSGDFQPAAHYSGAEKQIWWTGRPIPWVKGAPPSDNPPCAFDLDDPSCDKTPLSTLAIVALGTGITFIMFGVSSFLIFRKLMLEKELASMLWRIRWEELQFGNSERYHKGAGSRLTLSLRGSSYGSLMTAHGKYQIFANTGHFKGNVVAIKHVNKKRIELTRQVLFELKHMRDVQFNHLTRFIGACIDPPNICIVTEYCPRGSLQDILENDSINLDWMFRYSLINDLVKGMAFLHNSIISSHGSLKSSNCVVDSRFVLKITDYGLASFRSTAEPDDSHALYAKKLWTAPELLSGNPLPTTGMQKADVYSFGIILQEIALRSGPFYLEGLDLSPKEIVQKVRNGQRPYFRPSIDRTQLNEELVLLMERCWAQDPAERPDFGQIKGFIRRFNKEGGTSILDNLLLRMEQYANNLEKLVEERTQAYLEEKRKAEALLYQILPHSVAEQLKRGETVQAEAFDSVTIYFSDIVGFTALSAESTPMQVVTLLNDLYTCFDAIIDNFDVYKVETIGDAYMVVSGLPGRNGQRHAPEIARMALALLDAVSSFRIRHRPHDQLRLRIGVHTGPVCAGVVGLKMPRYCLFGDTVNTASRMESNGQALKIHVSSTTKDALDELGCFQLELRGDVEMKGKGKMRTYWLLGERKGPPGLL
# FLuc counter: Natriuretic polypeptide receptor (hNpr1) antagonism - Confirmation firefly luciferase (FLuc) inhibition counterscreen; purified FLuc enzyme, luminescence, Km substrate; actives 0.7% (n = 1,400); shares compounds with NPR1 antag; Potency, µM (doses to about 57.6 µM), for inactives: at the top dose activity change, negative = inhibition, hits mostly inhibitors; AID 1347047, 2019; further: 0% is about no effect
# GloSensor ctrl: Natriuretic polypeptide receptor (hNpr1) antagonism - Counterscreen GloSensor control cell line; shares compounds with NPR1 antag; HEK293 GloSensor cGMP, SNP-stimulated, luminescence; Potency, µM (titrated, usually from 57.6 µM), inactives show at the top dose activity change, negative = inhibition, actives largely listed as inhibitors; actives 69% (n = 1,400); AID 1347051, 2019; calls by dose curve; further: on the % scale 0 is the no-effect control and ±100 the full control effect; nearly all actives have a fitted effect of over 70% in size
# * hit, by the source's call; i = inactive; u = inconclusive; x = not tested or not shown; [ ] = remark or other dose. Only some compounds are listed: those with a hit (about 10% of all), similar ones and a draw of the others. Unless noted, the call rests on the fitted dose curve; in most records, active means well fitted curve in the direction sought with a large enough effect; inconclusive means small, poorly fitted or top-dose-only effect, or another doubt; inactive means no such curve, though single readings can be large; an effect the other way counts as inactive or inconclusive. Potency means the concentration at half of the fitted maximal effect.
SMILES,GPT2 inh,Luciferase inh,HEK cytotox,3T3 cytotox,NPR1 antag,NPR1 antag cnf,NPR2 antag,FLuc counter,GloSensor ctrl
COc1ccc(-c2noc(CC3CCN(C(=O)c4cc(F)cc(F)c4)CC3)n2)cc1,i,i,u,u,6.3µM*,5.4µM*,6.1µM*,2%,5.4µM*
CC1(c2ccccc2)N(Cc2ccccc2C#N)C(=O)OC12CCN(Cc1c[nH]c3ccccc13)CC2 (configuration not stated),-12%,i,14µM*,22µM*,u,19µM*,19µM*,0%,-9%
COCCn1ncc(N2CCCC(CC(=O)Nc3cccc(Cl)c3)C2)cc1=O (configuration not stated),i,i,-6%,-18%,-3%,x,x,x,x
Cn1cc(-c2ccccc2Oc2ccccc2)c2nc(CO)cn2c1=O,-19%[88.5 µM],i,-21%[172 µM],u,0%[70.6 µM],x,x,x,x
O=C(Nc1ccccc1)O[C@@H]1CO[C@H]2[C@@H]1OC[C@@H]2NC(=O)c1ccc2c(c1)OCO2,i,i,u,u,32µM*,u,u,-11%[86.2 µM],u
COc1ccc(-c2cc(N3CCCC(NC(=O)c4nccc5ccccc45)C3)n[nH]2)cc1 (configuration not stated),u,u,u,u,-19%,x,x,x,x
CC(C)CC(=O)Nc1ccc([C@H]2OCC(=O)N(Cc3nccn3C)[C@@H]2CO)cc1,i,i,i,-1%[174 µM],4%[70.6 µM],x,x,x,x
CN(C)c1ccc(C(=O)NCC2CCN(c3cc(-c4ccc(Cl)cc4)[nH]n3)CC2)cc1,-11%,i,u,u,u,u,u,-30%,u
COc1cc(F)ccc1-c1nc(N2CCOCC2)cc2c1CN(CC1CC1)C2=O,i,i,u,-38%[138 µM],-2%[70.6 µM],x,x,x,x
CCOc1ccc(NC(=O)c2ccc3c(c2)N(CC)C2CCCCCN2C3=O)cc1 (configuration not stated),i,i,u,u,-3%,x,x,x,x
COc1ccc(Cl)cc1N1C(=O)[C@@H]2C[C@@H](NC(=O)Cc3cccs3)CCN2C1=O,-5%[88.5 µM],i,i,u,3%[70.6 µM],x,x,x,x
Cc1ncnc(N2CCC(CO)(Cc3ccccc3C(F)(F)F)CC2)c1C,3%,i,40µM*,u,11µM*,24µM*,24µM*,2%,19µM*
Cc1nnc([C@@H]2CC(F)(F)CN2C(=O)COc2ccccc2)o1,-4%,i,-10%,-5%,-1%,x,x,x,x
CN(C(=O)c1ccc2c(c1)NC(C)(COc1cccnc1)CO2)c1ccccc1 (configuration not stated),-20%[88.5 µM],i,u,-37%[138 µM],3.2µM*,3.5µM*,5µM*,-3%[86.2 µM],3.1µM*
CCc1[nH]c2c(CNC(=O)c3c(C)cc(C)n(C)c3=O)cc(F)cc2c1C,2%,i,-1%,-7%,-1%,x,x,x,x
O=C(NCCCc1ccccc1)C1CCCCN1Cc1ccc(-c2cccs2)cc1 (configuration not stated),i,x,u,u,x,x,x,x,x
COc1cccc(CC(=O)N2CCCn3nc(C)c(-c4ccccc4Oc4ccccc4)c32)c1,u,i,45µM*,u,u,u,19µM*,1%,-17%
CCOC(=O)c1cccc(NC(=O)c2cnc(-c3ccc(C)cc3)nc2-c2ccncc2)c1,-17%,i,u,-16%,-15%,x,x,x,x
Cc1ccc(NC(=O)O[C@@H]2CC[C@]3(C)[C@H](CC[C@H]4OC(=O)C[C@H]43)[C@]2(C)CO)cc1,1%[88.5 µM],i,-23%[172 µM],-13%[138 µM],u,u,u,-5%[86.2 µM],40µM*
COC(=O)c1ccc(COC(=O)C2=CN(C)S(=O)(=O)N=C2C)o1,0%,i,-30%,-30%,u,24µM*,u,3%,19µM*
COc1ccc(-c2noc(CC3CCN(C(=O)CCc4ccccc4)CC3)n2)cc1,i,i,35µM*,u,13µM*,19µM*,22µM*,0%,17µM*
O=C1NC2(CCCN(Cc3ccc(C(F)(F)F)cc3)C2)COc2ccccc21 (configuration not stated),-9%,i,u,u,0%,x,x,x,x
O=C(CNC(=O)c1ccc(-c2cccc(C(F)(F)F)c2)cc1)NCc1cccc(Cl)c1,4%,x,u,-12%,x,x,x,x,x
COc1cc(Cl)ccc1C(=O)N1CCN(C(=O)c2nnn3c2COC(c2ccccc2)C3)CC1 (configuration not stated),i,i,u,u,u,22µM*,u,3%,31µM*
CNC(=O)c1cc(C2CC2)nc2c1c(C1CCCN1C(=O)C1CCCC1)nn2C (configuration not stated),x,x,-8%,-5%,x,x,x,x,x
CN1c2cc(C(=O)NCCc3ccccc3)ccc2C(=O)N2CCCCC21 (configuration not stated),i,i,u,-20%,0%,x,x,x,x
CC1=NS(=O)(=O)N(C)C=C1C(=O)OCc1nc(-c2ccc(Br)cc2)no1,u,i,u,u,10µM*,11µM*,14µM*,-12%,11µM*
